Mdm2-MdmX inh = inhibitors of human Mdm2-MdmX association, primary screen, cell-based, luminescence, split luciferase, SaOS-2, uHTS; 330,000 tested, 3% active; SaOS-2 split-luciferase Mdm2/MdmX complementation; inhibition, % at 8 µM; AID 485346, 2010;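 active = inhibition of at least 50% at 8 µM in the primary screen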
Target sequence (O15151 whole entry, looked up): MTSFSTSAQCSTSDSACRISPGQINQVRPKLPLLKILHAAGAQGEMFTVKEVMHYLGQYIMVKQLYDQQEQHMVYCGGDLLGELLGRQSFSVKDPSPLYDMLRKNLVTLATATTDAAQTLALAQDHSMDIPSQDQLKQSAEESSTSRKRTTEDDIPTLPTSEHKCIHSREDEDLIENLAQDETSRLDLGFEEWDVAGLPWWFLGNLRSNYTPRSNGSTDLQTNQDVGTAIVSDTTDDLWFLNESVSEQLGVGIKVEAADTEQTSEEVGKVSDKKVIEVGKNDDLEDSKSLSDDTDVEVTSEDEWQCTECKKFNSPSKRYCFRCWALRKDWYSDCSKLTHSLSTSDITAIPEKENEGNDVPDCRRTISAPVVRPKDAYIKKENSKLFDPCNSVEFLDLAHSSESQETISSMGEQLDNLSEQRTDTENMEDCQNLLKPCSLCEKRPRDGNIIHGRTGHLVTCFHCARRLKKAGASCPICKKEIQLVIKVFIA
Target sequence (Q00987 whole entry, looked up): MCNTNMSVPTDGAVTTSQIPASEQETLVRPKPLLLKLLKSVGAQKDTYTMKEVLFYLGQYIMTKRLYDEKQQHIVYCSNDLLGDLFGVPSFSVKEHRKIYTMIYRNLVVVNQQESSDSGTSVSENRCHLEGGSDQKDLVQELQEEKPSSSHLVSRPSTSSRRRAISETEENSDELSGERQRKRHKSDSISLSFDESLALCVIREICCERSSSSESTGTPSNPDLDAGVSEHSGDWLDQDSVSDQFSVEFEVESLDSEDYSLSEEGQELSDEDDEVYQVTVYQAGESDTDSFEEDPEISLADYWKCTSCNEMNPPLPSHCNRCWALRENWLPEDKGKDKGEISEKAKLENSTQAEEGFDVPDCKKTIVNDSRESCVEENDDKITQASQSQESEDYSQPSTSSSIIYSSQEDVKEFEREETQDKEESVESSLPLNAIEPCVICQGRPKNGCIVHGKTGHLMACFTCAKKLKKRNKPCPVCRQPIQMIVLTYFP
MPTP block = mitochondrial permeability transition pore inhibitors, primary screen, biochemical, isolated mouse mitochondria, absorbance; Ca2+ swelling absorbance, 30 min; inhibition, % at 10 µM; 360,000 tested, 1.4% active; AID 602449, 2012;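 active = inhibition of 50% or more, scaled per plate between neutral and stimulator controls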
CSC inhib = cancer stem cell viability inhibitors, primary screen, luminescence. cancer stem cell-like cells viability. inhibition, % at 7.5 µM. 300,000 tested, 1.1% active. AID 2717, 2010; in the data active = inhibition above about 75%; tested in HMLE shEcad cells
GRIN3A LBD mod = binders of NR3A ligand-binding domain, primary screen, biophysical, differential scanning fluorimetry, uHTS. 340,000 tested, 2.5% active. Tm shift relative to glycine control, % at 25 µM. NR3A LBD differential scanning fluorimetry, Tm shift; 0% = protein alone, 100% = glycine-bound protein;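 active = melting temperature shift of at least 10% of the positive control shift, at one fixed dose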
Gli-Sufu block = Gli-Sufu pathway antagonists, primary screen, luciferase luminescence, Sufu-KO-LIGHT cells, uHTS. Sufu-KO-LIGHT fibroblasts, Gli luciferase reporter luminescence. inhibition, % at 5 µM. 340,000 tested, 0.74% active. AID 588413, 2011;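 active = inhibition above about 55%, limit read from the data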
Beta apoptosis = inhibitors of cytokine-induced beta cell apoptosis, primary screen, luminescence; INS-1E cytokine-induced death, ATP luminescence, 48 h; percent of positive-control rescue, neutral wells zero; protection from apoptosis, % (test concentration not listed); 300,000 tested, 0.8% active;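 active = Every replicate reaches about 75%, or at least half do and their mean reaches it too, limit read from the data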;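 also: higher means more ATP so stronger rescue from cytokine killing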
Gli-Sufu confirm = Gli-SUFU pathway antagonists, confirmation, single concentration, luciferase luminescence, Sufu-KO-LIGHT cells; shares compounds with Gli-Sufu block; Gli luciferase reporter; inhibition, % at 5 µM; 2,500 tested, 40% active; AID 602428, 2012;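 active = mean inhibition at 5 µM reaching about 45%, limit read from the data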
SufuKO cytotox = cytotoxicity in Sufu-KO-LIGHT cells, confirmation, cytotoxicity control for Gli-SUFU antagonist project, cell-based, ATP luminescence, single concentration; cytotoxicity, % at 5 µM; shares compounds with Gli-Sufu block; 2,500 tested, 32% active;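 active = mean cytotoxicity at 5 µM above about 25%, limit read from the data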;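 also: cells exposed to compound overnight for roughly 16 to 18 hours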
Wnt3a cs = Wnt3a reporter signal inhibition, confirmation, counter-screen for Gli-SUFU antagonist project, Wnt-LIGHT cells, luminescence, single concentration; shares compounds with Gli-Sufu block; Wnt3a-driven luciferase reporter; inhibition, % at 6.25 µM; 2,500 tested, 20% active; AID 651995, 2013;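 active = mean inhibition above about 25%, limit read from the data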
Each line names hits and unclear results; the compound was inactive in the other large screens (follow-up assays come after a bar, where shown). Sampled rows, rich in hits. Any-hit rate of the full collection: about 6.6%.

Cc1c(C(=O)Nc2ccc(F)cc2)c2ccccn2c1CCc1ccncc1	none
Cc1cc(C)cc(NC(=S)N(CCN(C)C)C(C)c2cccnc2)c1 (centres undefined)	none | Gli-Sufu confirm inactive | SufuKO cytotox inactive | Wnt3a cs inactive
CCOC(=O)c1c(NC(=O)C[n+]2ccc(Cc3ccccc3)cc2)sc(C)c1C	Beta apoptosis 77.6 | Gli-Sufu confirm inactive | SufuKO cytotox inactive | Wnt3a cs inactive
Cc1ccc(OCc2cc(C(=O)NC3CCCCC3)no2)cn1	Gli-Sufu block 57 (no result: CSC inhib, Beta apoptosis) | Gli-Sufu confirm inactive | SufuKO cytotox inactive | Wnt3a cs inactive
Cc1ccc2sc(NC(=O)CN3C(=O)CCC3=O)nc2c1C	Gli-Sufu block 57 | Gli-Sufu confirm inactive | SufuKO cytotox inactive | Wnt3a cs inactive
CN1CCN(CCC(=O)Nc2ccc(Br)cc2)CC1	Gli-Sufu block 84 | Gli-Sufu confirm inactive | SufuKO cytotox inactive | Wnt3a cs inactive
CCOc1ccc(NC(=O)c2ccc(S(=O)(=O)N3CCOCC3)cc2)cc1	none
Cc1cccc(C(=O)N2CCN(c3ccc([N+](=O)[O-])c(N4CCOCC4)c3)CC2)c1	none
COc1ccc(F)cc1CN1CCN(C(=O)CCC(=O)Nc2nnc(C(C)C)s2)CC1	Gli-Sufu block 96 (no result: CSC inhib) | Gli-Sufu confirm inactive | SufuKO cytotox inactive | Wnt3a cs inactive
O=C(NCCCN1CCOCC1)c1ccc(CSc2ccc(Cl)cc2)cc1	CSC inhib 76, Gli-Sufu block 57 | Gli-Sufu confirm inactive | SufuKO cytotox inactive | Wnt3a cs inactive
Cc1ccc(C)c(NC(=S)N2CCN(c3cccc(C(F)(F)F)c3)CC2)c1	none
COc1ccc2c(c1)CCCC21SC(NC(C)=O)=NN1C(C)=O (centres undefined)	none | Gli-Sufu confirm inactive | SufuKO cytotox inactive | Wnt3a cs inactive
c1cncc(C(c2nnnn2C2CCCCC2)N2CCN3CCCC3C2)c1 (centres undefined)	none (no result: CSC inhib) | Gli-Sufu confirm inactive | SufuKO cytotox inactive | Wnt3a cs inactive
Cc1noc(NS(=O)(=O)c2ccc(NC(=O)c3cnc4n(c3=O)CCS4)cc2)c1C	Gli-Sufu block 95 | Gli-Sufu confirm inactive | SufuKO cytotox inactive | Wnt3a cs inactive
CCn1c(=O)cc(SCC(=O)N2CCN(C3CCCCC3)CC2)c2ccccc21	Gli-Sufu block 97 (no result: CSC inhib) | Gli-Sufu confirm 46 | SufuKO cytotox inactive | Wnt3a cs inactive
CCN(CC)CCNC(=O)c1ccc(NC(=O)c2cccc(S(=O)(=O)N3CCCCCC3)c2)cc1	none (no result: Mdm2-MdmX inh, CSC inhib, Beta apoptosis) | Gli-Sufu confirm inactive | SufuKO cytotox inactive | Wnt3a cs inactive
COc1ccc(C2=NS(=O)(=O)N(C)C(C(=O)N3CCCCC3)=C2)cc1OC	none
COc1ccc(-n2nc(C(=O)NCC(=O)NCCC3=CCCCC3)c3ccccc3c2=O)c(OC)c1	Gli-Sufu block 56.2 | Gli-Sufu confirm inactive | SufuKO cytotox inactive | Wnt3a cs inactive
COc1cc2[nH]c(=O)n(Cc3ccccc3Cl)c(=O)c2cc1OC	none | Gli-Sufu confirm inactive | SufuKO cytotox inactive | Wnt3a cs inactive
O=C(N=c1ccn(-c2nc3ccccc3nc2NS(=O)(=O)c2ccccc2)cc1)c1ccccc1Cl	none
O=C(Cc1ccc(Cl)cc1Cl)Nc1ccncc1Cl	Gli-Sufu block 73 | Gli-Sufu confirm 49 | SufuKO cytotox inactive | Wnt3a cs 32
O=C(NCCc1ccncc1)Nc1cccc(Cl)c1	none
Cc1nnc2n(-c3ccccc3)c(=O)c3c4c(sc3n12)COC(C(C)C)C4 (centres undefined)	none
COc1ccc(NS(=O)(=O)c2ccc3c(c2)N(C(C)=O)CC(C)S3)c(OC)c1 (centres undefined)	none | Gli-Sufu confirm inactive | SufuKO cytotox inactive | Wnt3a cs inactive
CCOc1ccc2c(c1)s/c(=N\S(=O)(=O)c1ccc(OC)cc1)n2C(F)F	none | Gli-Sufu confirm inactive | SufuKO cytotox inactive | Wnt3a cs inactive
CCOc1ccc(-n2c(-c3ccccc3)c[n+]3c2CCC3)cc1	Gli-Sufu block 85, Beta apoptosis 104 | Gli-Sufu confirm 88 | SufuKO cytotox 33 | Wnt3a cs 41
O=S(=O)(NCc1ccncc1)c1ccc(S(=O)(=O)NCC2CCCO2)cc1 (centres undefined)	CSC inhib 140 | Gli-Sufu confirm inactive | SufuKO cytotox inactive | Wnt3a cs 26
c1ccc(Nc2nc(NCC3CCCO3)c3ccccc3n2)cc1 (centres undefined)	Gli-Sufu block 57.0 | Gli-Sufu confirm 45.1 | SufuKO cytotox 36.1 | Wnt3a cs 27.7
CC(=O)C1=NN(c2ccccc2)C(c2cccs2)N1c1ccc(N(C)C)cc1 (centres undefined)	Gli-Sufu block 79, Beta apoptosis 103 | Gli-Sufu confirm 79 | SufuKO cytotox 33 | Wnt3a cs inactive
CCc1nnc(NC(=O)c2cc(-c3ccco3)nc3ccccc23)s1	Gli-Sufu block 61.2 | Gli-Sufu confirm inactive | SufuKO cytotox inactive | Wnt3a cs inactive
COc1cc(NC(=S)NCCN2CCOCC2)cc(OC)c1OC	none | Gli-Sufu confirm inactive | SufuKO cytotox inactive | Wnt3a cs inactive
CC(=O)Nc1ccc(SC[C@H](Cc2ccccc2)N2CCN(CC(C)C)CCC2=O)cc1	none
CCNc1ccc(C(=O)OC(C(=O)NC(N)=O)C(C)C)cc1[N+](=O)[O-] (centres undefined)	Gli-Sufu block 59 (no result: CSC inhib) | Gli-Sufu confirm inactive | SufuKO cytotox inactive | Wnt3a cs inactive
Cc1cc(C)cc(N(C(=O)c2csnn2)C(C(=O)NC2CCCCC2)c2ccccn2)c1 (centres undefined)	none
O=C(NN=C1CCCC1)c1ccc(O)cc1	none (no result: Beta apoptosis) | Gli-Sufu confirm inactive | SufuKO cytotox inactive | Wnt3a cs inactive
CN[C@@H](CO)C(=O)NC[C@H]1O[C@@H](n2cnc3c(N)ncnc32)[C@H](O)[C@@H]1O	none (no result: Mdm2-MdmX inh, CSC inhib, GRIN3A LBD mod, Gli-Sufu block, Beta apoptosis)
COc1cc(OC)cc(-c2nnc(NC(=O)CCS(=O)(=O)c3ccccc3)o2)c1	none (no result: Beta apoptosis)
CC[C@@H](C)[C@H](CN[C@H](CNC)[C@@H](C)O)NCCc1ccc(OC)cc1	none
CCc1c(C)nc2ncnn2c1N1CCN(S(=O)(=O)c2ccc(OC)cc2)CC1	Gli-Sufu block 60 | Gli-Sufu confirm 47 | SufuKO cytotox 26 | Wnt3a cs inactive
COC(=O)c1ccc(/C=C/c2ccc3cccc(OC)c3n2)cc1	none
COc1ccc(N2C(=O)/C(=C/c3cccs3)NC2=S)cc1	none
O=C(Cc1ccc(S(=O)(=O)N2CCOCC2)s1)Oc1ccc(F)cc1	Gli-Sufu block 96 | Gli-Sufu confirm inactive | SufuKO cytotox inactive | Wnt3a cs inactive
